The list is not random: actives were taken first. Their share in the collection is about 7.9%.
MARV entry inh – qHTS for inhibitors of binding or entry into cells for Marburg Virus | Marburg virus pseudotyped entry inhibition, cell reporter | Potency, µM (highest dose often 37.8 µM), inactives show at the top dose activity change, negative = inhibition, actives largely listed as inhibitors | 300,000 compounds, 1.8% hits; calls by dose curve; tested in HEK293 cells; note: potency is the fitted concentration of half-maximal effect
HCV inh – qHTS Assay for Inhibitors of Hepatitis C Virus (HCV) | Huh7.5.1 HCVcc-Cre infection, luciferase reporter, 44 h | Potency, µM (doses to about 41.8 µM), for the others: at the highest dose activity change, negative = inhibition, hits mostly inhibitors | 340,000 compounds, 3.4% hits | AID 651820, 2012; active = well fitted inhibition curve with a large enough effect; inconclusive = small, poorly fitted or top-dose-only effect, or another doubt; inactive = no such curve, though single readings can be large or run the other way; note: potency is the fitted concentration of half-maximal effect
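Cells (1,000/well) were plated 4 h before compound, then infected with HCVcc-Cre virus (~0.5 moi). After 44 h further culture, infection was read as luciferase luminescence following a 15 min substrate incubation at room temperature.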
LASV entry inh – qHTS for Inhibitors of binding or entry into cells for Lassa Virus; Lassa virus pseudotype entry inhibition, cell reporter; Potency, µM (series often up to 37.9 µM), for the others: at the top dose activity change, negative = inhibition, most hits filed as inhibitors; 300,000 compounds, 1.2% hits; AID 540256, 2011; calls by dose curve; tested in HEK293 cells; note: potency is the fitted concentration of half-maximal effect; nearly all actives have a fitted effect of over 50% in size
HCMV antiviral – qHTS Assay for inhibitors of the human cytomegalovirus (HCMV); HFF cells, HCMV-luciferase reporter, 72 h; active compounds read low; activity change, negative = inhibition, % at 57.5 µM; 410,000 compounds, 4.5% hits; in the data active = activity change below about -60%; inconclusive = no clear call, values can overlap the other calls; inactive = above about -39%
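After 16 h attachment at 37C, HFF cells received test compound and HCMV-luciferase (1 PFU/cell); reporter luminescence read 72 h later, data normalized against buffer-only and known inhibitor Salinomycin.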
FMDV antiviral – High Throughput Screening for Foot and Mouth Disease Virus Antivirals | FMDV antiviral cell-based qHTS | 410,000 compounds, 1.2% hits | Potency, µM (top dose mostly 57.9 µM), for inactives: at the top dose activity change, negative = inhibition, hits mostly inhibitors | AID 1159524, 2015; calls by dose curve; tested in HEK293T cells; note: read-out not given here; potency is the fitted concentration of half-maximal effect; nearly all actives have a fitted effect of over 45% in size
* hit, by the source's call; ? = inconclusive; / = no result given; [ ] = remark or other dose. % is set by controls: 0 for no effect and ±100 for the full control effect.

SMILES	MARV entry inh	HCV inh	LASV entry inh	HCMV antiviral	FMDV antiviral
Cc1ccccc1OCCCSc1nc2ccccc2[nH]1	?	?	?	-70*	?
CCCc1cc(-c2[nH]ncc2-c2ccc3c(c2)OCCCO3)c(O)cc1OC	8%	?	/	-6	/
Cn1c(=O)n(C)c2cc(N3CCCCC3)c(NC(=O)Nc3ccc(Br)cc3)cc21	?	/	-10%[46.1 µM]	-33	-12%
Cc1ccsc1-c1nc(CN2CCN(C)C(=O)[C@@H]2C)c(C)o1	-15%[46.1 µM]	0%	6%[46.1 µM]	30	-3%
O=[N+]([O-])c1ccc(/C([O-])=C(/C(=S)NCc2ccco2)[n+]2ccccc2)cc1	17%[46.1 µM]	-9%	-11%[46.1 µM]	-61*	18%
Cc1cccc(/C=N/NC(=O)c2ccc3c(c2)OCCO3)c1O	/	/	/	-98*	/
COc1ccccc1OCCn1cc(/C=N/NC(N)=S)c2ccccc21	/	8.9µM*	/	?	?
Cc1ccc(-c2csc(NC(=O)COc3ccc(N(C)S(=O)(=O)c4ccc(C)cc4)cc3)n2)cc1	?	7.9µM*	-3%	?	-28%
CCNc1nc(C)c2cc(Br)c(=O)n(CC)c2n1	?	8.9µM*	?	40	-12%
COc1cc(F)ccc1-c1cc(C(=O)Nc2ccc(C)c(NS(C)(=O)=O)c2)[nH]n1	/	/	/	-38	25µM*
O=C(Nc1ccc(F)cc1)c1cc(S(=O)(=O)N2CCCCC2)cs1	?	?	?	-84*	?
C/C=C/c1ccc(OCC(O)CN2CCCCC2CC)c(OC)c1 (configuration not stated)	-23%[46.1 µM]	2.5µM*	-5%	-38	-9%
O=C(COC(=O)c1ccc(Cl)cc1)NCC1CCCCC1	-1%	11%	7%	-20	-5%
CCn1ncc(Br)c1C(=O)Nc1ccc(Cl)cn1	4%	15%	-1%	-65*	-8%
CCOc1ccc(NC(=O)CSc2nc(-c3cccs3)cc(C(F)(F)F)n2)c([N+](=O)[O-])c1	?	16%	-10%	-101*	-3%
O=C(COc1ccc(Cl)cc1Cl)Nc1ccccc1F	-48%	-9%	7.1µM*	91	-25%
CCN(CC)c1cc(C)c2cc(NC(=O)c3ccccc3Cl)ccc2n1	?	/	-29%[46.1 µM]	?	1%
CCCNC(=O)CSc1nc(-c2cccs2)cc(C(F)(F)F)n1	11%	4µM*	4%	-19	-9%
COC(=O)c1ccc(COC(=O)c2[nH]c(C)c(C(C)=O)c2C)o1	?	2.2µM*	-27%	33	13µM*
COc1ccc(-c2csc(N(CCCN(C)C)C(=O)c3ccccc3C)n2)cc1	?	?	10µM*	-61*	1%
Cc1cccc(N2CCN(C(=O)c3cnn(-c4cccc(Cl)c4C)c3C3CCNCC3)CC2)c1C	/	/	?	-99*	-19%
N#Cc1ccc(OCC(=O)N2CCN(S(=O)(=O)c3ccc(Cl)s3)CC2)cc1	/	?	/	-61*	?
CN(Cc1cnc2ccccn12)C(=O)c1cc(NC(=O)c2ccccc2)cc2ncn(C3CCCC3)c12	/	/	/	/	-8%
CCC1(C2CCN(C(=O)c3cc(F)ccc3F)CC2)NC(=O)N(CCc2scnc2C)C1=O (configuration not stated)	/	/	/	/	-3%
CCOC(=O)COc1cccc2c(=O)n(CC(=O)NCc3ccc(F)cc3)ccc12	/	10%	/	?	-13%
SMILES	MARV entry inh	HCV inh	LASV entry inh	HCMV antiviral	FMDV antiviral
CCCOC(=O)/C(=C\c1ccc([N+](=O)[O-])o1)NC(=O)c1ccccc1	-7%	14µM*	-5%	-12	-1%
CN(C)c1ccc(/C=N/O)cc1	-5%[46.1 µM]	9%	-6%	-28	27%
CC(C)c1ccc(NC(=O)N2CCN(c3ccc(Cl)c(Cl)c3)CC2)cc1	?	/	29%[46.1 µM]	-79*	?
CCn1nc(NC(=O)c2ccccc2)c2cc3cccc(C)c3nc21	?	25µM*	?	-18	-18%
CN1C(=O)/C(=C/c2ccccc2Cl)Sc2ccc(C(=O)NCc3cccnc3)cc21	?	-39%	?	-17	40µM*
CCc1ccc(Nc2n[n+](-c3ccccc3)c(-c3ccc(SC)cc3)s2)cc1	/	-26%	/	-65*	-4%
COc1ccc(-n2nc(C(=O)NCC(=O)Nc3cc(Cl)c(OC)cc3OC)c3ccccc3c2=O)cc1	?	32µM*	-2%	16	-11%
O=C(N/C(=C/c1ccc(Cl)cc1)C(=O)N1CCOCC1)c1ccccc1	?	33%	17%	-78*	15%
CCCN1CCN(c2ncnc3sc(C(=O)Nc4c(C)cc(C)cc4C)c(C)c23)CC1	/	/	15%[46.1 µM]	?	?
Cc1cccn2cc(-c3cccc(S(=O)(=O)N4CC(C)OC(C)C4)c3)nc12 (configuration not stated)	/	22%	/	-8	4%
COc1cc2c(cc1OC)C1C(=O)c3ccc4c(c3OC1CO2)CC(C(C)C)O4 (configuration not stated)	3.5µM*	?	?	-96*	?
c1cncc(-c2nc(N3CCCCCC3)c3ccccc3n2)c1	?	?	?	-31	?
COc1ccccc1N1CCN(C(=O)c2ccc(CSc3ccccc3)cc2)CC1	?	-15%	?	-92*	?
COCCN1CCN(C(=O)c2cnn(-c3nccc(-c4ccccc4OC)n3)c2-c2ccco2)CC1	/	/	/	/	-17%
O=C(c1ccc2c(=O)n3c(nc2c1)CCCCC3)N1CCN(C(c2ccccc2)c2ccccc2)CC1	?	?	16µM*	-65*	-21%
CSc1ncc(Cl)c(C(=O)Nc2ccc(C)c(C)c2)n1	/	?	/	31	1%
COc1ccc(-c2cc(C(=O)Oc3ccc(Br)cc3)c3ccccc3n2)cc1	7%[46.1 µM]	/	-3%[46.1 µM]	19	-2%
CCOC(=O)c1ccccc1NC(=O)Cn1c(-c2nonc2N)nc2ccccc21	0.052µM*	?	?	-74*	0%
CCOC(=O)N1CCC(NS(=O)(=O)c2ccc3c(c2)OCC(=O)N3)CC1	21%	-9%	9%	19	37%
Nc1ncc(/C=C/CNC(=O)c2cc(Cl)c(Br)[nH]2)[nH]1	/	/	/	-15	/
CCCc1c(-c2cccc(Cl)c2)ncn1Cc1ccccc1OC	/	/	/	-23	?
Cc1nc(-c2cccc(NC(=O)c3ccc(Br)o3)c2)cs1	/	?	/	-33	26%
Cc1ccc(S(=O)(=O)N2CCOCC2)cc1NC(=O)CN(C)CC(=O)Nc1cccc(F)c1	/	/	/	29	?
Cc1ccc(C(=O)CSc2ncnc3sc4c(c23)CCC(C)C4)cc1 (configuration not stated)	7%	?	5%	-99*	-8%

High-throughput results from PubChem.
